Screens: PubChem, National Center for Advancing Translational Sciences (NCATS)
JMJD2A Tudor – inhibitors of human JMJD2A Tudor domain | O75164 | AlphaScreen JMJD2A-Tudor / H3K4me3 peptide binding | Potency, µM (doses to about 114 µM), hits mostly inhibitors | 390,000 compounds, 4.4% hits | AID 504339; note: nearly all actives have a fitted effect of over 50% in size
GCN5L2 inh – blocks human GCN5L2 histone acetyltransferase | 390,000 compounds, 0.21% hits | Q92830 | GCN5L2 HAT assay, ThioGlo1 CoA-SH fluorescence | Potency, µM (series often up to 58.9 µM), hits mostly inhibitors
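qHTS, 1536-well. 20nM enzyme, pH 7.5 HEPES/EDTA/Tween-20 buffer; 15 min compound preinc., RT. Start: 75uM H3(1-25), 70uM AcCoA, 50uM ThioGlo1. Read Ex340/Em540 at t=0 (autofluorescence flag) and t=20 min.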
PI5P4K alpha inh – blocks human PI5P4K alpha kinase activity; P48426; PI5P4Kalpha enzyme, ADP-Glo luminescence, 60 min; active compounds read low; max response, %; 330,000 compounds, 1.2% hits; AID 652105; active = max response of -50% or lower; inconclusive = between -30% and -50%; inactive = -30% or higher; note: value at the top dose of about 77 µM
Target sequence (P48426 whole entry, looked up): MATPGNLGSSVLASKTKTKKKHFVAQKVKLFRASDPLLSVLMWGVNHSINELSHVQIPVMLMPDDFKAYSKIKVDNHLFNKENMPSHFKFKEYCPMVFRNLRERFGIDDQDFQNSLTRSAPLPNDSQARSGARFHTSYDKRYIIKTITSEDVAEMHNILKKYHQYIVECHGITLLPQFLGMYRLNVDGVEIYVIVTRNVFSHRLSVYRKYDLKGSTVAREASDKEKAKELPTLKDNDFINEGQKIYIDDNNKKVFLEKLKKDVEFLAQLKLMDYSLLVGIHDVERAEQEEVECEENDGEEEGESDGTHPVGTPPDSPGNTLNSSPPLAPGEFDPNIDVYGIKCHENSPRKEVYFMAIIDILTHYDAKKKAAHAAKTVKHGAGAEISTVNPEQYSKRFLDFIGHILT
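PI5P4Kalpha ADP-Glo assay; 5 microM ATP final; 60 min RT reaction; HEPES pH 7.4/EGTA/CHAPS, 5% DMSO; controls lacking substrate or enzyme; luminescent end-point.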
BAZ2B block – blocks human BAZ2B | Q9UIF8 | AlphaScreen BAZ2B-H3K14Ac peptide displacement | Potency, µM (doses to about 114 µM), most hits filed as inhibitors | 360,000 compounds, 4.4% hits | AID 504333; note: nearly all actives have a fitted effect of over 60% in size
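AlphaScreen displacement: compounds (up to 110uM) incubated 30 min at room temperature with a preformed 50 nM BAZ2B/50 nM biotinylated H3K14Ac peptide complex in PBS pH 7.4 with Tween-20. Donor and acceptor beads at 10 ug/mL final added, 20 min light-protected before reading.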
PLK1 PBD block – blocks phosphopeptide binding to human PLK1 polo-box domain | Plk1 PBD binding of FITC phosphopeptide, fluorescence polarization | Potency, µM, most hits filed as inhibitors | 360,000 compounds, 2.8% hits | P53350; note: series mostly up to about 57 µM; nearly all actives have a fitted effect of over 65% in size
HP1b chromo inh – inhibitors of HP1-beta chromodomain binding to methylated histone tails; 390,000 compounds, 0.56% hits; Potency, µM (doses to about 114 µM), actives largely listed as inhibitors; AlphaScreen HP1-beta / biotin-H3K9me3 peptide binding; note: nearly all actives have a fitted effect of over 70% in size
Target sequence (P83916 whole entry, looked up): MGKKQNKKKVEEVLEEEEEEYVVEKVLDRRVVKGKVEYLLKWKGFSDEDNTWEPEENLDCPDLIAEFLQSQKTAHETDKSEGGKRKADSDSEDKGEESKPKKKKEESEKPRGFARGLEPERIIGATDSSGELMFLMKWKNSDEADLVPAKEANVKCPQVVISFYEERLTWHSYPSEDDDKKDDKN
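Compound inhibition of the preformed complex between 50 nM HP1-beta and 50 nM biotinylated H3K9me3 peptide was read by AlphaScreen. Buffer was PBS pH 7.4 with 0.01% Tween-20. Incubations ran 30 min at room temperature, with 10 ug/mL donor/acceptor beads.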
Hits are given with their value; [ ] = another dose, or the depositor's remark. A selection: hits, their analogues and other compounds. The true share with any hit is near 7%. Unless noted, calls come from the whole dose curve; as a rule, active = well fitted curve in the direction sought with a large enough effect; inconclusive = small, poorly fitted or top-dose-only effect, or another doubt; inactive = no such curve, though single readings can be large; an effect the other way counts as inactive or inconclusive.

Results for COc1ccc(CN2CCCC(C(=O)N3CCCC3)C2)c(OC)c1 (centres undefined) ?
JMJD2A Tudor: 0.89µM; GCN5L2 inh: inconclusive; PI5P4K alpha inh: inactive; BAZ2B block: 50µM; PLK1 PBD block: inactive; HP1b chromo inh: 50µM

What do the screens show for `COc1ccc(C(=O)c2[nH]c(N)c(C(=O)NCCc3c[nH]c4ccccc34)c2-c2ccc(OC)c(OC)c2)cc1`?
PI5P4K alpha inh: inactive; PLK1 PBD block: inactive

What do the screens show for `CCOC(=O)c1c(C)[nH]c(C)c1C(=O)COC(=O)CCOc1ccccc1OC`?
JMJD2A Tudor: 79µM; GCN5L2 inh: inactive; PI5P4K alpha inh: inactive; BAZ2B block: inactive; PLK1 PBD block: inconclusive; HP1b chromo inh: inactive

What do the screens show for `Clc1ccc(C2=NNC(=NCc3ccc4c(c3)OCO4)SC2)cc1`?
JMJD2A Tudor: inconclusive; GCN5L2 inh: inactive; PI5P4K alpha inh: inactive; BAZ2B block: inactive; PLK1 PBD block: 17µM; HP1b chromo inh: inactive

Results for CC1(C)Cc2c(cnn2-c2ccc(F)cc2)C(NC(=O)C2=NNC(=O)CC2)C1 (centres undefined) ?
JMJD2A Tudor: 15.8µM; GCN5L2 inh: inactive; PI5P4K alpha inh: inconclusive; BAZ2B block: inactive; PLK1 PBD block: 2.99µM; HP1b chromo inh: inactive

How did O=C(CNC(c1ccccc1)c1ccccc1)Nc1ccccc1-c1ccccc1 do in these assays?
JMJD2A Tudor: inactive; GCN5L2 inh: inconclusive; PI5P4K alpha inh: inactive; BAZ2B block: inactive; PLK1 PBD block: inactive; HP1b chromo inh: inactive

How did CC[C@]12C(=O)N(C)C[C@H]([C@@H]3C(=O)N(C)C(=O)[C@@H]31)N2C(=O)c1ccc(C)cc1 do in these assays?
JMJD2A Tudor: inactive; PI5P4K alpha inh: inactive; PLK1 PBD block: inactive; HP1b chromo inh: inactive

Results for CSc1cccc(NC(=O)c2c(Cl)cnn2C)c1 ?
JMJD2A Tudor: inactive; BAZ2B block: inactive; PLK1 PBD block: inactive; HP1b chromo inh: inactive

Results for Cc1cc(C)n(-c2nnc(C)n2N)n1 ?
JMJD2A Tudor: inconclusive; GCN5L2 inh: inactive; PI5P4K alpha inh: inactive; BAZ2B block: inactive; PLK1 PBD block: inactive; HP1b chromo inh: inactive

Results for CCOC(=O)c1c(=O)n(O)c2ccc(C)cc2[n+]1[O-] ?
JMJD2A Tudor: 89.1µM; GCN5L2 inh: inactive; PI5P4K alpha inh: inactive; BAZ2B block: inconclusive; PLK1 PBD block: inactive; HP1b chromo inh: inactive

How did c1ccc(-c2ccccc2OCCCCN2CCCCC2)cc1 do in these assays?
JMJD2A Tudor: 40µM; GCN5L2 inh: inactive; PI5P4K alpha inh: inactive; BAZ2B block: 79µM; PLK1 PBD block: inactive; HP1b chromo inh: inactive

Results for COc1ccccc1CNC(=O)c1cc(C(C)=O)c[nH]1 ?
JMJD2A Tudor: inactive; GCN5L2 inh: inactive; PI5P4K alpha inh: inactive; BAZ2B block: inactive; PLK1 PBD block: inactive; HP1b chromo inh: inactive

Results for COc1ccccc1C1CCN(Cc2cccc3ccccc23)CC1 ?
JMJD2A Tudor: inactive; GCN5L2 inh: inactive; PI5P4K alpha inh: inactive; BAZ2B block: inactive; PLK1 PBD block: inactive; HP1b chromo inh: inactive

Results for Cc1ccc(OCCOCCNC(C)C)c(Br)c1 ?
JMJD2A Tudor: 10µM; GCN5L2 inh: inactive; PI5P4K alpha inh: inactive; BAZ2B block: 56µM; PLK1 PBD block: inactive; HP1b chromo inh: inconclusive

What do the screens show for `O=C1C(=O)c2ccccc2C(O)=C1c1ccccc1F`?
JMJD2A Tudor: inactive; GCN5L2 inh: inactive; PI5P4K alpha inh: inactive; BAZ2B block: inconclusive; PLK1 PBD block: inactive; HP1b chromo inh: inactive

What do the screens show for `COc1cccc(CNc2ccc3[nH]c(=O)[nH]c3c2)c1OCc1ccccc1Cl`?
JMJD2A Tudor: 39.8µM; GCN5L2 inh: inactive; PI5P4K alpha inh: inactive; BAZ2B block: 12.6µM; PLK1 PBD block: inactive; HP1b chromo inh: inconclusive

What do the screens show for `O=C(NCC(c1ccccc1Cl)N1CCCC1)c1ccc(N2CCCC2=O)cc1` (centres undefined)?
JMJD2A Tudor: inactive; GCN5L2 inh: inactive; PI5P4K alpha inh: inactive; BAZ2B block: inactive; PLK1 PBD block: inactive; HP1b chromo inh: inactive

Results for COc1ccc(C(=O)NCC2(N3CCCCC3)CCCCC2)cc1S(=O)(=O)N(C)C ?
JMJD2A Tudor: inactive; GCN5L2 inh: inactive; PI5P4K alpha inh: inactive; BAZ2B block: inactive; PLK1 PBD block: inactive; HP1b chromo inh: inactive

What do the screens show for `COc1ccc(C(c2nnnn2CC2CCCO2)N2CCN(c3ccc(F)cc3)CC2)cc1` (centres undefined)?
JMJD2A Tudor: inactive[11.4 µM]; GCN5L2 inh: inactive; PI5P4K alpha inh: inactive; BAZ2B block: 56µM; PLK1 PBD block: 24µM; HP1b chromo inh: inactive

What do the screens show for `COCCNCCOc1ccc(C)cc1[N+](=O)[O-]`?
JMJD2A Tudor: 25µM; GCN5L2 inh: inactive; PI5P4K alpha inh: inactive; BAZ2B block: inconclusive; PLK1 PBD block: inactive; HP1b chromo inh: inconclusive

How did COC(=O)c1ccc2c(=O)n(CCCCCC(=O)N3CCN(c4cc(Cl)ccc4C)CC3)c(=O)[nH]c2c1 do in these assays?
JMJD2A Tudor: inactive; GCN5L2 inh: inactive; BAZ2B block: inactive; HP1b chromo inh: inactive

How did Cc1ccc(C)c(NC(=O)C2CCCN(S(=O)(=O)c3c(C)nn(C)c3C)C2)c1 (centres undefined) do in these assays?
JMJD2A Tudor: inactive; GCN5L2 inh: inactive; PI5P4K alpha inh: inactive; BAZ2B block: inactive; PLK1 PBD block: inactive; HP1b chromo inh: inactive

Results for Fc1ccc2cnc(-c3ccccc3)c(-c3cccc(C(F)(F)F)c3)c2c1 ?
JMJD2A Tudor: inactive; GCN5L2 inh: inactive; PI5P4K alpha inh: inactive; BAZ2B block: inactive; PLK1 PBD block: inactive; HP1b chromo inh: inactive

What do the screens show for `CCOC(=O)c1c(C)n(-c2ccc(OC)cc2)c2ccc(O)c(CN(C)C)c12`?
JMJD2A Tudor: inactive[11.4 µM]; GCN5L2 inh: inactive; PI5P4K alpha inh: inactive; BAZ2B block: inactive; PLK1 PBD block: 30µM; HP1b chromo inh: inactive

What do the screens show for `COCCN1CSC(=S)N(Cc2ccco2)C1`?
JMJD2A Tudor: inconclusive; GCN5L2 inh: inactive; BAZ2B block: inactive; PLK1 PBD block: 17µM; HP1b chromo inh: inactive

How did O=c1[nH]c(C2CCN(S(=O)(=O)c3ccc([N+](=O)[O-])cc3)CC2)nc2c1nnn2Cc1ccccc1 do in these assays?
JMJD2A Tudor: inactive; GCN5L2 inh: inactive; PI5P4K alpha inh: inactive; BAZ2B block: inconclusive; PLK1 PBD block: inactive; HP1b chromo inh: inactive

How did COc1ccc(NC(=O)c2ccc(NC(=O)c3cccs3)cc2)cc1 do in these assays?
JMJD2A Tudor: inactive; GCN5L2 inh: inactive; PI5P4K alpha inh: inactive; BAZ2B block: inactive; PLK1 PBD block: inactive; HP1b chromo inh: inactive
